# Test results from PubChem BioAssay (EPA / NIEHS).
# Activity calls are given as the source filed them. Rule for the calls: active = hit-call score of the fitted dose curve at least 0.9, where 1 is the maximum; inactive = score below 0.9.
# Assays:
# [1] = read-out: Macrophage colony-stimulating factor (MCSF), CSF1 (gene 1435); assay: BSK_hDFCGF_MCSF: BioMAP Diversity Plus: hDFCGF Assay for Macrophage colony-stimulating factor (MCSF) Biomarker Activity (AID 2283060); conditions: primary human foreskin fibroblasts; actives raise or lower the signal
# In short: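 Human foreskin primary fibroblasts were treated with test chemical for 24 h, and M-CSF was then measured by ELISA. Data were fitted bidirectionally against DMSO as the negative control and activity baseline.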
# [2] = BSK_hDFCGF_SRB: Viability Assessment in the BioMAP Diversity Plus: hDFCGF Assay (AID 2283061); conditions: primary human foreskin fibroblasts;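 note: cells exposed to compound for 24 h before the read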
# In short: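 Human foreskin primary fibroblasts were treated with compound and assessed 24 h after dosing. Total protein was measured by sulforhodamine B staining (0.1% SRB after 10% TCA fixation, 560 nm read) as a cytotoxicity marker, with bidirectional fitting against DMSO baseline.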
# [3] = read-out: TIMP metallopeptidase inhibitor 1 (TIMP1), TIMP1 (gene 7076); assay: BSK_hDFCGF_TIMP1: BioMAP Diversity Plus: hDFCGF Assay for TIMP metallopeptidase inhibitor 1 (TIMP1) Biomarker Activity (AID 2283062); conditions: primary human foreskin fibroblasts; actives raise or lower the signal
# In short: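 Primary human foreskin fibroblasts in the hDFCGF system were dosed with compound for 24 h, then TIMP-1 was measured by ELISA. Activity was fitted bidirectionally relative to DMSO control; parallel SRB staining assessed cytotoxicity.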
# [4] = read-out: Monokine induced gamma interferon (MIG), CXCL9 (gene 4283); assay: BSK_hDFCGF_MIG: BioMAP Diversity Plus: hDFCGF Assay for Monokine induced gamma interferon (MIG) Biomarker Activity (AID 2283063); conditions: primary human foreskin fibroblasts; actives raise or lower the signal
# In short: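 ELISA read-out of MIG from primary human dermal fibroblasts 24 h post-dosing. Gain or loss of signal fitted bidirectionally, DMSO as baseline.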
# [5] = read-out: Matrix Metallopeptidase 1 (MMP1), MMP1 (gene 4312); assay: BSK_hDFCGF_MMP1: BioMAP Diversity Plus: hDFCGF Assay for Matrix Metallopeptidase 1 (MMP1) Biomarker Activity (AID 2283064); conditions: primary human foreskin fibroblasts; actives raise or lower the signal
# In short: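 MMP1 levels quantified by ELISA 24 h after dosing human dermal fibroblast cultures, with parallel SRB total-protein staining for overt cytotoxicity. Data fitted in both directions against DMSO baseline.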
# [6] = read-out: Vascular cell adhesion molecule 1 (VCAM1), VCAM1 (gene 7412); assay: BSK_hDFCGF_VCAM1: BioMAP Diversity Plus: hDFCGF Assay for Vascular cell adhesion molecule 1 (VCAM1) Biomarker Activity (AID 2283065); conditions: primary human foreskin fibroblasts; actives raise or lower the signal;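 for AC50: VCAM-1 protein level quantified by ELISA after 24 h chemical exposure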
# In short: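 Primary human foreskin fibroblasts (hDFCGF system) were dosed with chemical and VCAM-1 was measured by ELISA 24 h later. Bidirectional curve fitting used DMSO as negative control and activity baseline.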
# [7] = read-out: Plasminogen activator inhibitor-1 (PAI1), SERPINE1 (gene 5054); assay: BSK_hDFCGF_PAI1: BioMAP Diversity Plus: hDFCGF Assay for Plasminogen activator inhibitor-1 (PAI1) Biomarker Activity (AID 2283066); conditions: primary human foreskin fibroblasts; actives raise or lower the signal
# In short: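 PAI-1 levels in human dermal foreskin fibroblasts were quantified by ELISA 24 h after dosing, with gain or loss analysed against DMSO. Overt cytotoxicity was checked by sulforhodamine B total-protein staining in parallel cultures.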
# [8] = read-out: Intercellular Adhesion Molecule 1 (ICAM1), ICAM1 (gene 3383); assay: BSK_KF3CT_ICAM1: BioMAP Diversity Plus: KF3CT Assay for Intercellular Adhesion Molecule 1 (ICAM1) Biomarker Activity (AID 2283067); conditions: primary human keratinocytes with fibroblasts; actives raise or lower the signal
# In short: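 Human keratinocyte plus foreskin fibroblast primary co-culture was exposed to chemical for 24 h. ICAM-1 was then quantified by ELISA, and the data were fit bidirectionally against DMSO as the negative control and baseline.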
# [9] = read-out: Interferon-gamma inducible Protein 10 (IP10), CXCL10 (gene 3627); assay: BSK_KF3CT_IP10: BioMAP Diversity Plus: KF3CT Assay for Interferon-gamma inducible Protein 10 (IP10) Biomarker Activity (AID 2283068); conditions: primary human keratinocytes with fibroblasts; actives raise or lower the signal
# In short: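 KF3CT co-culture (keratinocytes + foreskin fibroblasts), 24 h compound, IP-10 by ELISA; bidirectional fit vs DMSO baseline.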
# [10] = BSK_KF3CT_SRB: Viability Assessment in the BioMAP Diversity Plus: KF3CT Assay (AID 2283069); conditions: primary human keratinocytes with fibroblasts;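 note: fitted for both signal gain and loss against DMSO baseline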
# In short: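 Cytotoxicity was gauged by SRB staining (0.1% SRB, 10% TCA fixation, 560 nm) of parallel cultures at 24 h. The cells were primary human skin keratinocytes co-cultured with fibroblasts, and activity was fitted in both directions against DMSO.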
Structure (SMILES),outcome [1],outcome [2],outcome [3],outcome [4],outcome [5],outcome [6],outcome [7],outcome [8],outcome [9],outcome [10],AC50 [1],AC50 [6],AC50 [9],AC50 [2],AC50 [3],AC50 [4],AC50 [5],AC50 [7],AC50 [8],AC50 [10]
CCCCOCCO,inactive,inactive,inactive,inactive,inactive,inactive,inactive,inactive,inactive,inactive,–,–,–,–,–,–,–,–,–,–
Oc1cccc(O)c1,inactive,inactive,inactive,inactive,inactive,inactive,inactive,inactive,inactive,inactive,–,–,–,–,–,–,–,–,–,–
NC(=O)N(O)[C@@H]1C=C[C@H](Oc2cccc(Oc3ccc(F)cc3)c2)C1,–,inactive,inactive,inactive,inactive,–,inactive,inactive,–,inactive,3.97 µM (active),8.65 µM (active),20 µM (active),–,–,–,–,–,–,–
CCCOC(=O)c1ccc(O)cc1,inactive,inactive,inactive,inactive,inactive,inactive,inactive,inactive,inactive,inactive,–,–,–,–,–,–,–,–,–,–
CC(C)(C)c1cc(C(C)(C)C)c(O)c(C(C)(C)C)c1,–,–,–,–,–,–,–,inactive,–,inactive,31.5 µM (active),31.5 µM (active),32.8 µM (active),32 µM (active),31.8 µM (active),33.5 µM (active),33.1 µM (active),32.2 µM (active),–,–
CCC(=C(c1ccc(O)cc1)c1ccc(OCCN(C)C)cc1)c1ccccc1,–,–,–,–,–,–,–,–,–,–,10.2 µM (active),10.7 µM (active),10.4 µM (active),10.7 µM (active),12.1 µM (active),13.7 µM (active),10.7 µM (active),7.53 µM (active),12.3 µM (active),8.81 µM (active)
CCCCC(CC)COC(=O)CCCCC(=O)OCC(CC)CCCC (stereo not given),inactive,inactive,inactive,inactive,inactive,inactive,inactive,inactive,inactive,inactive,–,–,–,–,–,–,–,–,–,–
CCC(C)(C)C1CCC(O)CC1 (stereo not given),inactive,inactive,inactive,inactive,inactive,inactive,inactive,inactive,–,inactive,–,–,32.8 µM (active),–,–,–,–,–,–,–
FC(F)(I)C(F)(F)C(F)(F)C(F)(F)C(F)(F)C(F)(F)I,–,–,–,–,–,–,–,–,–,–,4.77 µM (active) [middle of 5 runs],3.81 µM (active) [middle of 5 runs],7.76 µM (active) [middle of 5 runs],5.33 µM (active) [middle of 5 runs],6.72 µM (active) [middle of 5 runs],6.07 µM (active) [middle of 5 runs],5.8 µM (active) [middle of 5 runs],5.44 µM (active) [middle of 5 runs],9.2 µM (active) [middle of 5 runs],8.99 µM (active) [middle of 5 runs]
CCCCCCCCOC(=O)CCCCCCCCC(=O)OCCCCCCCC,inactive,inactive,inactive,inactive,inactive,inactive,inactive,inactive,inactive,inactive,–,–,–,–,–,–,–,–,–,–
NCC(F)(F)C(F)(F)C(F)(F)C(F)(F)C(F)(F)C(F)(F)C(F)(F)F,inactive,inactive,inactive,inactive,inactive,inactive,inactive,inactive,inactive,inactive,–,–,–,–,–,–,–,–,–,–
COc1ccc([N+](=O)[O-])cc1N,inactive,inactive,inactive,inactive,inactive,inactive,inactive,inactive,inactive,inactive,–,–,–,–,–,–,–,–,–,–
CCCCCCCC(=O)O,inactive,inactive,inactive,inactive,inactive,inactive,inactive,inactive,inactive,inactive,–,–,–,–,–,–,–,–,–,–
COCC(C)OCC(C)O (stereo not given),inactive,inactive,inactive,inactive,inactive,inactive,inactive,inactive,inactive,inactive,–,–,–,–,–,–,–,–,–,–
NC(=O)N1C(=O)C(C(=O)c2cc(Cl)cs2)c2cc(F)c(Cl)cc21 (stereo not given),–,–,–,–,–,–,–,–,–,–,2.1 µM (active),5.54 µM (active),8.07 µM (active),5.47 µM (active),5.17 µM (active),12.7 µM (active),10.3 µM (active),1.71 µM (active),12.4 µM (active),6.16 µM (active)
OC1CCCCC1,inactive,inactive,inactive,inactive,inactive,inactive,inactive,inactive,inactive,inactive,–,–,–,–,–,–,–,–,–,–
C#C[C@]1(O)CC[C@H]2[C@@H]3CCC4=CC(=O)CC[C@@H]4[C@H]3CC[C@@]21C,inactive,inactive,inactive,inactive,inactive,inactive,inactive,inactive,inactive,inactive,–,–,–,–,–,–,–,–,–,–
